Reference: PubChem BioAssay AID1159580 (chemical genetic matrix, 2015)
Hit rate of the full screen: of about 5,500 compounds, about 2,000 (36%) were called active. About 18% were inconclusive and are not listed. No stated cut-off is given here; in the data, active means normalized growth mostly below about 0.91 (no sharp cut-off); inconclusive means no clear call, values can overlap the other calls; inactive means mostly above about 0.92. The list shows a part of the results.

Test: chemical genetic growth profiling, strain panel (AID 1159580);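 further: tested at 20 µM; growth read once vehicle control cultures reached saturation at 30 °C; 1 = growth at the plate median or of vehicle wells; lower values mean less growth of the strain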
Details: S. cerevisiae deletion strains, growth OD

Measured: normalized growth

O=C(O)C1=C(CSc2nnnn2CS(=O)(=O)O)CS[C@@H]2C(NC(=O)[C@H](O)c3ccccc3)C(=O)N12 (stereo not given in full)
inactive: locus YAL021C, strain ccr4, hits give low values 0.955 | locus YAL026C, strain drs2, hits give low values 0.965 | locus YAL030W, strain snc1, hits give low values 0.993 | locus YBL061C, strain skt5, hits give low values 0.989 | locus YBR009C, strain hhf1, hits give low values 0.993 | locus YBR023C, strain chs3, hits give low values 0.988 | locus YBR171W, strain sec66, hits give low values 0.978 | locus YBR231C, strain swc5, hits give low values 0.987 | locus YBR279W, strain paf1, hits give low values 0.99 | locus YCL011C, strain gbp2, hits give low values 0.963 | locus YCL016C, strain dcc1, hits give low values 0.987 | locus YCL061C, strain MRC1, hits give low values 0.971 | locus YCL069W, strain vba3, hits give low values 0.978 | locus YCR088W, strain abp1, hits give low values 0.968 | locus YDL005C, strain med2, hits give low values 0.98 | locus YDL040C, strain nat1, hits give low values 0.989 | locus YDR001C, strain nth1, hits give low values 0.978 | locus YDR069C, strain doa4, hits give low values 0.982 | locus YDR137W, strain rgp1, hits give low values 0.928 | locus YDR159W, strain sac3, hits give low values 0.966 | locus YDR195W, strain ref2 0.971 | locus YDR297W, strain sur2, hits give low values 0.985 | locus YDR334W, strain swr1, hits give low values 0.95 | locus YDR335W, strain msn5, hits give low values 0.963 | locus YDR392W, strain spt3, hits give low values 0.956 | locus YEL003W, strain gim4, hits give low values 0.969 | locus YEL037C, strain rad23, hits give low values 0.963 | locus YEL061C, strain CIN8 (second series), hits give low values 0.972 | locus YER015W, strain faa2, hits give low values 0.986 | locus YER016W, strain bim1, hits give low values 0.978 | locus YER111C, strain swi4, hits give low values 0.981 | locus YER155C, strain BEM2 (second series), hits give low values 0.989 | locus YFR010W, strain ubp6, hits give low values 0.964 | locus YGL167C, strain pmr1, hits give low values 0.987 | locus YGL173C, strain kem1, hits give low values 0.983 | locus YGL227W, strain vid30, hits give low values 0.994 | locus YGL240W, strain doc1, hits give low values 1.01 | locus YGL253W, strain hxk2, hits give low values 0.991 | locus YHR013C, strain ard1, hits give low values 0.963 | locus YHR027C, strain rpn1, hits give low values 0.975 | locus YHR030C, strain SLT2, hits give low values 1 | locus YHR079C, strain IRE1, hits give low values 1.03 | locus YHR142W, strain chs7, hits give low values 0.948 | locus YJL092W, strain hpr5, hits give low values 0.97 | locus YJL095W, strain BCK1 (second series), hits give low values 0.994 | locus YJL095W, strain BCK1, hits give low values 1.01 | locus YJL115W, strain asf1, hits give low values 0.968 | locus YJL129C, strain trk1, hits give low values 0.961 | locus YJL154C, strain vps35, hits give low values 0.989 | locus YJL164C, strain tpk1, hits give low values 0.982 | locus YJL166W, strain qcr8, hits give low values 0.99 | locus YJL187C, strain SWE1, hits give low values 0.991 | locus YJR066W, strain TOR1, hits give low values 0.945 | locus YKL160W, strain elf1, hits give low values 0.974 | locus YKR026C, strain gcn3, hits give low values 0.972 | locus YKR091W, strain srl3, hits give low values 0.989 | locus YLL001W, strain dnm1, hits give low values 0.965 | locus YLL026W, hits give low values 0.991 | locus YLL041C, strain sdh2, hits give low values 0.982 | locus YLR027C, strain aat2, hits give low values 0.984 | locus YLR113W, strain HOG1, hits give low values 1.04 | locus YLR221C, strain rsa3, hits give low values 0.975 | locus YLR258W, strain gsy2, hits give low values 0.995 | locus YLR262C, strain YPT6 (second series), hits give low values 0.98 | locus YLR320W, strain mms22, hits give low values 0.995 | locus YLR342W, strain FKS1, hits give low values 0.982 | locus YLR357W, strain rsc2, hits give low values 1 | locus YLR370C, strain arc18, hits give low values 0.971 | locus YLR384C, strain iki3, hits give low values 0.987 | locus YML120C, strain ndi1, hits give low values 0.958 | locus YMR058W, strain fet3, hits give low values 0.97 | locus YMR125W, strain sto1, hits give low values 0.993 | locus YMR129W, hits give low values 0.975 | locus YMR205C, strain PFK2, hits give low values 1.01 | locus YMR231W, strain pep5, hits give low values 0.984 | locus YNL071W, strain lat1, hits give low values 0.992 | locus YNL183C, strain NPR1, hits give low values 0.952 | locus YNL209W, strain ssb2, hits give low values 0.982 | locus YNL248C, strain rpa49, hits give low values 0.947 | locus YNL322C, strain KRE1 (second series), hits give low values 0.977 | locus YNR049C, strain mso1, hits give low values 0.983 | locus YOR001W, strain rrp6, hits give low values 0.942 | locus YOR070C, strain gyp1, hits give low values 0.993 | locus YOR080W, strain dia2, hits give low values 0.981 | locus YOR083W, strain WHI5, hits give low values 0.972 | locus YOR106W, strain vam3, hits give low values 0.971 | locus YOR231W, strain MKK1, hits give low values 1.01 | locus YOR265W, strain rbl2, hits give low values 0.991 | locus YOR270C, strain vph1, hits give low values 0.964 | locus YOR290C, strain snf2, hits give low values 0.979 | locus YPL051W, strain arl3, hits give low values 0.998 | locus YPL078C, strain atp4, hits give low values 0.966 | locus YPL106C, strain sse1, hits give low values 0.961 | locus YPL240C, strain hsp82, hits give low values 0.971 | locus YPL256C, strain CLN2, hits give low values 1.04
